Assay outcomes: PubChem, National Center for Advancing Translational Sciences (NCATS)
TDP1 cell noCPT: qHTS for Inhibitors of human tyrosyl-DNA phosphodiesterase 1 (TDP1): qHTS in cells in absence of CPT. Potency, µM (titrated, usually from 46.2 µM), for the others: at the highest dose activity change, negative = growth inhibition, usual class: inhibitors. actives 15% (n = 420,000). DT40 Tdp1-/- hTDP1 cells, no CPT, ATP luminescence, 48 h. AID 686978, 2013; note: potency is the fitted concentration of half-maximal effect; nearly all actives have a fitted effect of over 55% in size
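Stably hTDP1-transfected Tdp1-null chicken DT40 cells were treated with library compounds minus camptothecin and grown for at least 48 hr at 37 °C, after which cellular ATP was quantified by luminescence.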
HT1080-NT tox: kills 2HG-producing HT-1080-NT fibrosarcoma cells; HT-1080-NT fibrosarcoma viability, CellTiter-Glo ATP luminescence, 48 h; Potency, µM (top dose mostly 46.1 µM), for inactives: at the highest dose activity, negative = less viability, hits mostly cytotoxic; actives 1.6% (n = 360,000); AID 686970;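 note: NT is the 2HG producing partner of a matched IDH1 knockdown line; potency is the fitted concentration of half-maximal effect; 0% = DMSO-treated cells and -100% = media-only wells without cells; nearly all actives have a fitted effect of over 55% in size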
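A 48-hour cytotoxicity screen used HT-1080-NT cells plated 2 hours before compound delivery. ATP-based CellTiter-Glo luminescence measured viability, normalized to DMSO and no-cell controls.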
IL-1B inflam inh: inflammasome signaling inhibition, IL-1 beta readout. THP-1 LPS/ATP IL-1B secretion, AlphaLISA, 16 h; active compounds read low. activity change, % at 57.5 µM. actives 4.7% (n = 360,000). AID 743279; in the data active = activity change below about -50%; inconclusive = mostly about -30% to -49%
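Secreted IL-1B measured by AlphaLISA bead assay after 16 h compound exposure of THP-1 cells; compounds (final up to 57.5 uM) added 1 h before LPS (250 ng/mL) and ATP (1.25 mM) stimulation; lower signal means less secretion.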
DT40 TDP1 CPT: growth inhibition of DT40 Tdp1-/-;hTDP1 cells with camptothecin (screen for TDP1 inhibitors). chicken DT40 Tdp1-/-;hTDP1 cells + 20 nM CPT, ATP luminescence, 48 h. Potency, µM (top dose mostly 46.2 µM), inactives show at the top dose activity change, negative = growth inhibition, hits mostly inhibitors. actives 12% (n = 420,000). AID 686979; note: potency is the fitted concentration of half-maximal effect; nearly all actives have a fitted effect of over 55% in size
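Chicken DT40 Tdp1-/- cells complemented with human TDP1, 400 cells/well, exposed to compounds plus 20 nM camptothecin for at least 48 h at 37 C; viability read as ATP content by CellTiter-Glo luminescence.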
HT1080 IDH1KD tx: toxicity to HT-1080 IDH1 knockdown cells (counter line); HT-1080 IDH1 knockdown viability, ATP luminescence, 48 h; actives 2% (n = 360,000); Potency, µM (titrated, usually from 46.1 µM), inactives show at the top dose activity, negative = toxicity, actives largely listed as cytotoxic; AID 686971;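 note: potency is the fitted concentration of half-maximal effect; 0% = DMSO wells and -100% = cell-free medium wells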
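CellTiter-Glo luminescence after 48 h compound exposure at 37 degrees C of IDH1-knockdown HT-1080 cells in 5% FBS RPMI. %Activity scaled between DMSO wells and cell-free media wells, with curves fitted and assigned curve classes.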
The depositor's hits bear a star; ? = inconclusive; . = no result given; ! = not active in a repeat; [ ] = remark or other dose. Compounds with a hit are over-represented: about 19% of the library has one in this group of screens. Unless noted, calls come from the whole dose curve; as a rule, active = well fitted curve in the direction sought with a large enough effect; inconclusive = small, poorly fitted or top-dose-only effect, or another doubt; inactive = no such curve, though single readings can be large; an effect the other way counts as inactive or inconclusive. Unless noted, % is set by controls: 0 for no effect and ±100 for the full control effect.

SMILES	TDP1 cell noCPT	HT1080-NT tox	IL-1B inflam inh	DT40 TDP1 CPT	HT1080 IDH1KD tx
O=C1CC(N(O)C2CC(=O)N(Cc3ccccc3)C2=O)C(=O)N1Cc1ccccc1 (configuration not stated)	10.3µM*	0.5%	3.8	20.6µM*	-2.3%
COc1ccccc1CNC(=O)c1cccc(S(=O)(=O)N(C)c2ccccc2)c1	?	-7.0%	-5.4	25.9µM*	1.2%
O=C(O)CCN1C(=O)/C(=C\c2ccc(-c3nc4ccccc4s3)o2)SC1=S	?	12.4%	18.7	?	5.6%
Cc1ccc(CNC(=O)COc2cccc3c2OC(C)(C)C3)cc1	18.4µM*	-6.1%	-15.1	?	-4.6%
CC(=O)Oc1ccc(/C=N/NC(=O)CCSc2ccccc2)cc1	18.4µM*	-3.9%	47.9	?	-5.2%
CC(C(=O)Nc1ccc(Cl)cc1)c1ncc(C(F)(F)F)cc1Cl (configuration not stated)	?	-18.5%	-12.0	?	-24.3%
CCCCN1C(=O)C(CC(=O)NCCN2CCOCC2)CC(C(=O)N2CCCCCC2)=C1C (configuration not stated)	-4.9%	6.9%	24.0	-18.9%	6.6%
O=C(Nc1nccs1)c1ccc(N2CCOCC2)c([N+](=O)[O-])c1	20.6µM*	16.3%	-27.0	?	12.7%
Cc1ccc(C(=O)CN2/C(=C(\O)c3ccccc3)C(=O)c3ccccc3S2(=O)=O)c(C)c1	16.4µM*	?	9.4	11.6µM*	?
Cc1noc(C)c1CSc1ccccc1C(=O)Nc1nccs1	-5.5%	11.5%	21.2	12.0%	20.2%
CCC1(c2cccc(Cl)c2)NC(=O)N(Cc2cc(C(=O)OC)c(C)o2)C1=O (configuration not stated)	18.4µM*	-2.5%	1.9	25.9µM*	-1.2%
Cc1csc(NC(=O)c2cc3c(s2)CCCC3)n1	11.6µM*	-21.7%	-19.4	?	-26.2%
CCOc1cc(C(=O)N(Cc2nc(-c3ccc(C)cc3)no2)C(C)C)cc(OCC)c1OCC	?	.	.	16.4µM*	.
CN1CC(=O)Nc2cc(C(=O)O)ccc21	-1.6%	.	.	9.0%	.
COc1ccc(CC(=O)OCC(=O)Nc2ccc3[nH]c(=O)[nH]c3c2)cc1OC	-2.4%	8.0%	-1.5	2.6%	18.6%
COc1ccc(NC(=O)CN2C(=O)COc3ccc(S(=O)(=O)N4CCOCC4)cc32)cc1Cl	18.4µM*!	-0.7%	?	?	0.0%
O=c1[nH]cnc2c1c(-c1ccccc1)cn2-c1ccc(Br)cc1	16.4µM*	-14.7%	?	?	-19.1%
Cn1c(NC(=O)C[n+]2cc(-c3ccc(Cl)cc3)n3c2CCC3)cc(=O)n(C)c1=O	?	?	10.1	-25.5%	12.4%
COc1cnc(-c2ccccn2)nc1Oc1ccc(Cl)cc1	1.46µM*	-5.0%	-24.9	1.64µM*	-12.3%
O=C(Cn1c(SCc2ccccc2F)nc2ccncc21)Nc1ccccc1C(F)(F)F	-19.3%	.	.	?	.
Cc1c(NC(=O)CC(=O)Nc2c(C)n(C)n(-c3ccccc3)c2=O)c(=O)n(-c2ccccc2)n1C	-11.4%	0.0%	12.1	-12.2%	0.1%
O=C(NCC(c1ccc(F)cc1)N1CCOCC1)c1nn(-c2ccccc2)c(=O)c2ccccc12 (configuration not stated)	20.6µM*	-2.7%[9.24 µM]	27.0	?	0.4%
CCNC(=S)N/N=C/c1ccc(OCC(=O)Nc2ccc(C)cc2)cc1	-30.0%	5.62µM*	14.2	?	10µM*
Cc1ccccc1OCC(=O)NNC(=S)NC(=O)c1ccco1	10µM*	?	75.6	22.4µM*	8.91µM*
O=C(CCN1CCN(Cc2ccccc2)CC1)Nc1cccc(Br)c1	16.4µM*	-10.3%	-16.1	16.4µM*	-16.5%
SMILES	TDP1 cell noCPT	HT1080-NT tox	IL-1B inflam inh	DT40 TDP1 CPT	HT1080 IDH1KD tx
COc1cnc(-c2ccccn2)nc1Sc1cccc(Cl)c1	1.3µM*	?	-8.5	1.3µM*	?
Fc1ccccc1NC(=S)NNc1ncc(C(F)(F)F)cc1Cl	23.1µM*	?	-19.9	?	?
CCOC(=O)c1sc(C)c2c1NC(c1ccc(Cl)cc1)NC2=O (configuration not stated)	?	?	0.0	?	?
CN(C)S(=O)(=O)c1ccc(NC=O)cc1	-9.5%	-3.5%	-3.8	-20.1%	0.8%
COc1cc(C(=O)NCC(=O)N/N=C(C)\C=C\c2ccccc2)cc(OC)c1OC	-26.4%	-19.3%	-22.1	-25.3%	-17.3%
N#CCCN(Cc1cccnc1)C(=O)c1sc2cc(F)ccc2c1Cl	14.6µM*	-0.2%	5.4	?	-2.3%
Cc1c(C(=O)NCc2ccccc2C(F)(F)F)sc(=O)n1Cc1ccc(Cl)c(Cl)c1	?	?	-72.2*	?	-20.1%
NNc1nc2sc3c(c2c(=O)n1Cc1ccccc1)CCC3	-11.0%	-4.5%	-5.3	-16.5%	-0.2%
Cc1cccc(-c2nc(CN3CCN(Cc4cccc(F)c4)CC3)c(C)o2)c1	?	5.9%	22.1	?	9.4%
CC(=O)N1CCCc2cc(S(=O)(=O)NCc3cccc(C)c3)ccc21	20.6µM*	.	.	?	.
CC(C)(C)C1=C(C#N)C(c2cccnc2)C(C#N)=C(N)O1 (configuration not stated)	?	8.3%	0.5	?	3.6%
CCn1cc(C2N3CC4(CC)CN2CC(CC)(C3)C4=O)c2ccccc21 (configuration not stated)	18.4µM*	.	.	?	.
CCOc1ccc(CCNCc2c(C(=O)O)n(Cc3ccc(C)cc3)c3cc(OC)ccc23)cc1	18.4µM*	.	.	?	.
COc1ccc(N2CCN(C3C(=O)Nc4ccccc4-n4nnnc43)CC2)cc1 (configuration not stated)	-25.7%	0.4%	4.4	-7.8%	7.1%
Cc1ccc(C(=O)Nc2ccc(-c3csc(C)n3)cc2)cc1	-28.6%	?	-15.1	7.1%	?
COc1cc2ccccc2cc1C(=O)OCC(=O)Nc1ccc(Br)cc1	?	.	.	7.94µM*	.
CCn1c(S(=O)(=O)O)nc2ccccc21	7.8%	12.3%	4.6	3.8%	17.2%
O=C(NCC(c1ccc2c(c1)OCO2)N1CCOCC1)C(=O)Nc1cccc(Cl)c1 (configuration not stated)	11.6µM*	.	.	?	.
COc1ccc(C(=O)NC2CCCc3c2cnn3-c2cc(F)cc(F)c2)c(OC)c1OC (configuration not stated)	14.6µM*	?	-6.8	16.4µM*	?
Cc1cc(N2CCN(c3ccccc3)CC2)nc2ccccc12	-2.7%	0.5%	95.1	-14.5%	-2.6%
CSc1nc(-c2ccccc2)nc(C(C)C)n1	?	5.1%	13.6	?	-2.2%
